Pin1 inhibitor: qHTS Assay to Find Inhibitors of Pin1; Pin1 FP peptide displacement, HiFluor488, 10 min; Potency, µM (highest dose often 115 µM), hits mostly inhibitors; 0.009% of 390,000 active; AID 504891, 2011; active = well fitted inhibition curve with a large enough effect in the polarisation, with a control signal flat, not every such curve was filed as active; inconclusive = small, poorly fitted or top-dose-only effect, or effect the other way, or a change in a side signal; inactive = no such curve, though single readings can be large or run the other way; the % refers to the polarisation
Target sequence (Q13526 whole entry, looked up): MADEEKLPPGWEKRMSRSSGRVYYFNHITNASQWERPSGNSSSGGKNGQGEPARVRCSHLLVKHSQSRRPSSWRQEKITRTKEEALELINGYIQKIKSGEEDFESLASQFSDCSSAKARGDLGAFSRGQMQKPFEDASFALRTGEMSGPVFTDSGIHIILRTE
PGK inhibitor: qHTS Assay to Find Inhibitors of Phosphoglycerate Kinase; 0.043% of 380,000 active; PGK/GAPDH coupled, Kinase-Glo luminescence, 60 min; Phosphoglycerate kinase, glycosomal (Trypanosoma brucei brucei), P07378; Potency, µM (top dose mostly 57.5 µM), actives largely listed as inhibitors; note: nearly all actives have a fitted effect of over 60% in size
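Recombinant glycosomal PGK reaction used 1,3-bisphosphoglycerate generated in-well by GAPDH (100nM final) in 100mM TEA pH 7.6, 5mM MgCl2, 0.01% Tween-20. After 60 minutes at room temperature, ATP was read by Kinase-Glo Plus luminescence end-point.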
GLS inh: qHTS for Inhibitors of Glutaminase (GLS); Glutaminase kidney isoform, mitochondrial (Homo sapiens), O94925; GLS enzymatic activity, qHTS titration; Potency, µM (top dose mostly 45.5 µM), actives largely listed as inhibitors; 0.21% of 410,000 active; AID 624170, 2012
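Glutamate formation by hKGA was monitored fluorometrically using coupled glutamate oxidase, HRP and Amplex Red. Substrate was added as 1 mM L-glutamine solution; incubation was 30 min at RT after an initial read.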
mIDH1 inhibitor: qHTS for Inhibitors of mutant isocitrate dehydrogenase 1 (IDH1): qHTS; Isocitrate dehydrogenase [NADP] cytoplasmic (Homo sapiens), O75874; IDH1-R132H enzyme, NADPH consumption, diaphorase/resazurin fluorescence; Potency, µM (titrated, usually from 76.6 µM), usual class: inhibitors; 0.093% of 390,000 active; AID 602179, 2012; note: nearly all actives have a fitted effect of over 65% in size
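IDH1-R132H (0.5 ug/mL dispensed) in pH 7.5 Tris buffer was preincubated 30 min with compound, then given a substrate mix of 0.016 mM NADPH and 2 mM alpha-KG for 80 min at room temperature; remaining NADPH was read by diaphorase/resazurin fluorescence.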
IDH1 autofl: qHTS for Inhibitors of mutant isocitrate dehydrogenase 1 (IDH1): Cherrypicks Autofluorescence Interference; shares compounds with mIDH1 inhibitor; inhibition of signal, % at 51.2 µM; AID 623980, 2012; 750 tested, under 10 active; Resorufin detection reagent fluorescence interference, cell-free
IDH1 WT: qHTS for Inhibitors of mutant isocitrate dehydrogenase 1 (IDH1): Cherrypicks in WT IDH1; shares compounds with mIDH1 inhibitor; WT IDH1 enzyme, NADPH diaphorase/resazurin fluorescence; Potency, µM (series often up to 115 µM), most hits filed as inhibitors; 9% of 750 active; note: nearly all actives have a fitted effect of over 55% in size
mIDH1 confirm: qHTS for Inhibitors of mutant isocitrate dehydrogenase 1 (IDH1): Confirmation of Cherrypicks; shares compounds with mIDH1 inhibitor; IDH1 R132H enzyme, NADPH diaphorase/resazurin fluorescence; Potency, µM (series often up to 76.6 µM), actives largely listed as inhibitors; 83% of 750 active; note: nearly all actives have a fitted effect of over 50% in size
Hits are given with their value; – = inactive; ? = inconclusive; · = no result given. Hits are enriched below; roughly 0.33% of the tested compounds scored in any of these assays. Unless noted, calls come from the whole dose curve; as a rule, active = well fitted curve in the direction sought with a large enough effect; inconclusive = small, poorly fitted or top-dose-only effect, or another doubt; inactive = no such curve, though single readings can be large; an effect the other way counts as inactive or inconclusive.

SMILES | Pin1 inhibitor | PGK inhibitor | GLS inh | mIDH1 inhibitor | IDH1 autofl | IDH1 WT | mIDH1 confirm
Cc1onc(-c2c(F)cccc2Cl)c1C(=O)Nc1cc(S(=O)(=O)N2CCCCC2)ccc1O | ? | – | – | 52µM | – | – | 35µM
Cc1ccc(N(C(=O)C(F)(F)F)C(C(=O)NC2CCCCC2)c2cccs2)cc1 (stereo not given) | – | – | – | ? | – | – | 11µM
COC(=O)c1ccc(NC(=O)C(c2ccccc2)N2Cc3ccccc3C2=O)cc1 (stereo not given) | – | – | – | ? | – | – | –
O=C1CSC(=S)N1N=Cc1c[nH]c2ccc(Br)cc12 | · | – | – | – | · | · | ·
N#CC1=C(N)C(C#N)(C#N)C(c2cccnc2)C2COCC=C12 (stereo not given) | – | – | – | ? | – | – | 40µM
CCOC(=O)c1c(-c2ccc(C)o2)csc1NC(=O)CN(C)CC(=O)Nc1ccc(C)cc1 | – | – | – | ? | – | – | 14µM
CC(=O)N1CCc2c(sc3c2c(=O)n(-c2cccc(Cl)c2C)c(=O)n3Cc2ccccc2C)C1 | – | – | – | ? | – | 40µM | 28µM
COc1ccc(C2Nc3ccccc3C(=O)N2Cc2ccc(-c3ccccc3)cc2)cc1COc1ccc(NC(C)=O)cc1 (stereo not given) | – | · | · | · | · | · | ·
CC(C)c1ccc(NC(=O)C(c2ccccc2)N(Cc2ccco2)C(=O)CC2NC(=O)NC2=O)cc1 (stereo not given) | – | – | – | ? | – | – | ?
COc1cc(Cn2ncc3c4sc(C)cc4n(C)c3c2=O)cc(OC)c1 | – | · | · | · | · | · | ·
CCOc1cc(C=C2C(=O)c3ccccc3C2=O)ccc1OCC(=O)Nc1ccc(C)cc1 | ? | – | – | ? | – | – | 16µM
CCc1cc2c(=O)n(Cc3ccco3)c(SCC(=O)N3CCCc4ccccc43)nc2s1 | – | – | – | ? | – | – | ?
CCc1ccc(C(=O)c2cn(Cc3ccc(F)cc3)c3cc(OC)c(OC)cc3c2=O)cc1 | – | – | – | ? | – | – | ?
COc1ccc(-n2c(=O)c3c4c(sc3n(Cc3cc(C)ccc3C)c2=O)CN(C(C)=O)CC4)c(OC)c1 | – | – | – | ? | – | ? | 14µM
O=C(c1ccccc1O)N(Cc1ccccc1)Cc1cccs1 | – | · | · | · | · | · | ·
COc1cc(SC#N)ccc1N=Cc1c(C)[nH]n(-c2ccc(C)cc2C)c1=O | – | – | – | 41µM | – | – | 16µM
COc1cc2c(-c3ccc4cc[nH]c4c3)c(-c3ccsc3)oc(=O)c2cc1OC | – | – | – | ? | – | – | 11µM
Cc1cc(C)cc(NC(=O)CSc2c(C(C)C)cnc3c2c(=O)n(C)c(=O)n3C)c1 | – | – | – | ? | – | – | –
C=CCn1cc(C(=O)NCc2ccco2)c(=O)c2cc(S(=O)(=O)N3CCCCCC3)ccc21 | – | – | · | ? | – | – | 16µM
Cc1cc2c(s1)c1cnn(Cc3cccc4cccnc34)c(=O)c1n2C | – | · | · | · | · | · | ·
CC(=O)C1=C(c2ccccc2)NC(=S)NC1c1cc(Cl)c(OC(C)C)c(Cl)c1 (stereo not given) | – | – | – | – | · | · | ·
NC(=O)C1CCN(c2nc(-c3ccc(-c4ccccc4)cc3)cs2)CC1 | – | · | · | · | · | · | ·

Screening results from PubChem.
